# Screening data from PubChem BioAssay.
# Hits are enriched below; roughly 0.99% of the tested compounds scored in any of these assays.
# FEN1 inh: qHTS Assay for the Inhibitors of Human Flap endonuclease 1 (FEN1); P39748; hit rate 0.35% among 390,000; Recombinant FEN1 flap cleavage, fluorescence, 15 min; Potency, µM (series often up to 114 µM), actives largely listed as inhibitors; AID 588795, 2011; further: nearly all actives have a fitted effect of over 65% in size
#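 Enzyme 10 nM, 15 min RT preincubation with compound; start with substrate 50 nM final; reads at 0 and 15 min; qHTS titration, four-parameter Hill fit.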
# RECQ1 helicase: qHTS Assay for Inhibitors of RecQ-Like Dna Helicase 1 (RECQ1). hit rate 0.54% among 240,000. Potency, µM (doses to about 57.3 µM), hits mostly inhibitors. ATP-dependent DNA helicase Q1 (Homo sapiens), P46063. RECQ1 DNA unwinding, red fluorescence kinetic read; further: nearly all actives have a fitted effect of over 30% in size
#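 50 nM RECQ1T1 preincubated 15 min with compound in Tris pH 8.0 buffer with MgCl2, DTT, Tween-20 and 2.5 ug/ml poly(dI-dC); started with 200 nM TAMRA/BHQ-2 forked duplex and 2 mM ATP. Unwinding read as fluorescence (525/598 nm), two reads 2 h apart.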
# L3MBTL1 block: qHTS Assay for the Inhibitors of L3MBTL1; Lethal(3)malignant brain tumor-like protein 1 (Homo sapiens), Q9Y468; AlphaScreen L3MBTL1–H3K9me1 peptide binding; Potency, µM (top dose mostly 57.1 µM), usual class: inhibitors; hit rate 0.66% among 230,000; AID 485360, 2010; further: nearly all actives have a fitted effect of over 60% in size
#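 First, the protein-peptide complex forms for 30 min at room temperature (L3MBTL1 50 nM, biotinylated H3K9me1 peptide 75 nM). Next, compounds are pin-transferred and incubated 30 min. Finally, AlphaScreen beads are added and read after 30 min.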
# BLM helicase inh: qHTS Assay for Inhibitors of Bloom's syndrome helicase (BLM). AID 2528, 2010. recombinant BLM DNA unwinding, fluorescence dequenching. Potency, µM (series often up to 56.1 µM), actives largely listed as inhibitors. RecQ-like DNA helicase BLM (Homo sapiens), P54132. hit rate 0.2% among 350,000; further: nearly all actives have a fitted effect of over 35% in size
# Target sequence (P54132 whole entry, looked up): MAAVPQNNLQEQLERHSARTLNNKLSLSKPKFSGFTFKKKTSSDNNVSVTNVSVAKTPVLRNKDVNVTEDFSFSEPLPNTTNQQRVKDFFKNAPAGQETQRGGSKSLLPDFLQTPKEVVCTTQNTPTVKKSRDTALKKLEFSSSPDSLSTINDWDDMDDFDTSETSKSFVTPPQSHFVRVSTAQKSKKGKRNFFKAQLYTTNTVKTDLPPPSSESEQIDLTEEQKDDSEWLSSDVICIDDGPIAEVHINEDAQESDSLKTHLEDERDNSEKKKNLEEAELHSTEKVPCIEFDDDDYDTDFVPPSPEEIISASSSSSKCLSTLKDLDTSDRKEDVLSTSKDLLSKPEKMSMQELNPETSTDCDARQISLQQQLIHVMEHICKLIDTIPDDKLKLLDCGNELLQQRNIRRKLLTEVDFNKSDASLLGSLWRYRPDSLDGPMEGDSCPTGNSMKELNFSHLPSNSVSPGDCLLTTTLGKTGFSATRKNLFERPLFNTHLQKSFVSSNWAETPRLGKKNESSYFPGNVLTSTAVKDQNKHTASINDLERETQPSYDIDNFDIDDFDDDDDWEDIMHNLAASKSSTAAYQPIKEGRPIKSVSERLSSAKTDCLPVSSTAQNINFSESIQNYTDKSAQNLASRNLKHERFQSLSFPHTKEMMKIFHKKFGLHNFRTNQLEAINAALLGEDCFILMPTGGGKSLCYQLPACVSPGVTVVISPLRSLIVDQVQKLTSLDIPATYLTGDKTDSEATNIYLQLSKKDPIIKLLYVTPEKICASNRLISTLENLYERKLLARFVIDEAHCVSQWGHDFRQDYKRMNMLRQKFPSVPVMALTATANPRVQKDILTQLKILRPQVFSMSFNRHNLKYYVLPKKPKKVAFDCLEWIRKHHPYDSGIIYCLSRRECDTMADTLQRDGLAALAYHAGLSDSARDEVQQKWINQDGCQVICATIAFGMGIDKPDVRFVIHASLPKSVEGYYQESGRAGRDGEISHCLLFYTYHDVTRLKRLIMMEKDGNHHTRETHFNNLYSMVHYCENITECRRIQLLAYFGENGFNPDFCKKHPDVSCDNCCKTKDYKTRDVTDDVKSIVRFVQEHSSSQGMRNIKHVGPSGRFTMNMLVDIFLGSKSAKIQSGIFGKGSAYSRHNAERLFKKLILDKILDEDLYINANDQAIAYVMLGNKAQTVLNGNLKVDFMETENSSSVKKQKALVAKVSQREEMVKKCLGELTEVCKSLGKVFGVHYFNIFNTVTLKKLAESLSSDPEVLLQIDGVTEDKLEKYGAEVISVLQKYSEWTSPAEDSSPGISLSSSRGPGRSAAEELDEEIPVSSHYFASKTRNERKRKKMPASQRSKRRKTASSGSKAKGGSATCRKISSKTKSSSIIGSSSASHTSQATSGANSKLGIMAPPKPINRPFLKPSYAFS
# WRN helicase inh: qHTS for Inhibitors of WRN Helicase; hit rate 0.46% among 360,000; Bifunctional 3'-5' exonuclease/ATP-dependent helicase WRN (Homo sapiens), Q14191; WRN helicase unwinding, fluorescent forked duplex, kinetic; Potency, µM (top dose mostly 114 µM), usual class: inhibitors; further: nearly all actives have a fitted effect of over 55% in size
#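 Screening of the MLSMR collection measured strand separation of a quenched forked DNA duplex (100 nM) by 20 nM WRN with 2 mM ATP, all final. Compounds were preincubated with enzyme 15 min at room temperature.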
# Numbers stand for hits; n = inactive; u = inconclusive; x = no result given; [ ] = dose if it differs, or a comment. The call rests on the fitted dose curve; in most records, active means well fitted curve in the direction sought with a large enough effect; inconclusive means small, poorly fitted or top-dose-only effect, or another doubt; inactive means no such curve, though single readings can be large; an effect the other way counts as inactive or inconclusive.
SMILES,FEN1 inh,RECQ1 helicase,L3MBTL1 block,BLM helicase inh,WRN helicase inh
O=C(CCNS(=O)(=O)c1ccc(Br)cc1)NC1CCC(O)CC1 (centres undefined),n,x,n,x,n
O=C1CCC/C(=N\NC(=O)c2ccc(CSc3cccc4cccnc34)cc2)C1,n,28.2µM,u,n,n
CN(C)CCn1nnnc1SCC1=C(C(=O)O)N2C(=O)[C@@H](NC(=O)Cc3csc(N)n3)[C@H]2SC1,u,x,28.2µM,x,n
O=C(CCC(=O)N1CCN(S(=O)(=O)c2ccc(Cl)cc2)CC1)Nc1ccc2ccccc2c1,n,n,n,n,n
[O-]/C(=C(\C(=S)Nc1ccc(SC(F)F)cc1)[n+]1ccccc1)c1ccc(Cl)cc1Cl,n,n,x,n,n
O=C(Nc1ccc(Br)cc1F)c1ccc2c(c1)N(Cc1ccccc1)C(=O)CS2=O (centres undefined),n,n,n,n,n
O=C1C=CC(=O)N1CCCCCCN1C(=O)C=CC1=O,n,u,n,n,20µM
CC1=CN2C(=N)/C(=C/c3ccco3)C(=O)N=C2S1,n,n,n,n,u
CCN1C(=O)[C@H]2[C@@H](c3ccc(OC)cc3)N[C@]3(CCCN(Cc4ccc(C(F)(F)F)cc4)C3=O)[C@H]2C1=O,x,x,x,x,n
CCN1/C(=C/C(C)=C/c2sc3ccccc3[n+]2CC)Sc2ccccc21,7.08µM,12.6µM,x,u,17.8µM
COc1ccc(CC(=O)Nc2nc3ccccc3[nH]2)cc1,n,n,n,n,n
CCOC(=O)Nc1ccc(C(N)=O)cc1,n,n,n,n,n
OCC[C@@H]1C[C@H](O)[C@@H](O)[C@]2(CCCCO2)O1,n,x,x,x,n
COc1ccc(S(=O)(=O)n2nc(OC(C)=O)cc2N)cc1,45µM,n,n,n,n[11.6 µM]
COC(=O)c1c(NC(=O)C2COc3ccccc3O2)sc2c1CCN(Cc1ccccc1)C2 (centres undefined),n,n,n,n,n
CC(C)(C)c1ccc(S(=O)(=O)c2cnc(SCC(=O)Nc3ccc(F)c(Cl)c3)[nH]c2=O)cc1,50µM,x,x,n,x
C[C@H](NC(=O)COc1ccccc1)C(=O)OCC(=O)c1cc2ccccc2o1,n,x,x,x,n
COc1cc(C2NC(=O)NC(C)=C2C(C)=O)cc(OC)c1OC (centres undefined),n,n,n,n,n
COc1ccc(CN2CCNC(=O)C2CC(=O)NC2CCCCCC2)cc1C (centres undefined),n,x,x,n,n
CCOc1ccccc1NC(=O)CCNS(=O)(=O)c1ccc2[nH]c(=O)oc2c1,n,x,x,n,n
O=C1C(NS(=O)(=O)c2ccc(Cl)cc2)=C(N2CCCCC2)C(=O)c2ccccc21,n,n,25.1µM,n,n
Cc1cc[n+](-c2[nH]c(=O)sc2/C=N/N=C(\[O-])c2ccccc2)cc1C,n,28.2µM,n,n,n
CN(C)c1ccc(NC(=S)c2ccccn2)cc1,n,n,31.6µM,n,n
COc1ccc(C2=NN(c3nc(-c4ccccc4)c(CC(=O)O)s3)C(c3ccco3)C2)cc1 (centres undefined),n,n,32µM,n,u
O=C(Cc1cccs1)N/N=C/C=C/c1ccco1,n,n,u,25µM,u
SMILES,FEN1 inh,RECQ1 helicase,L3MBTL1 block,BLM helicase inh,WRN helicase inh
O=C(Cn1nc2ccccc2n1)N/N=C/c1cc([N+](=O)[O-])ccc1O,u,n,7.9µM,n,n
COc1cc(C2Nc3cccc4cccc(c34)N2)cc(OC)c1O,n,n,22µM,n,n[11.6 µM]
CC1(Cc2ccc(F)cc2)C(=O)Nc2ccc(-c3cccnc3)cc21 (centres undefined),x,x,x,x,n
C#CCOCCOCCOCCNc1nc(N2CCN(C(=O)CCCCCCCCCCNC(=O)[C@H]([C@@H](C)CC)n3cc(CCCCCN)nn3)CC2)nc(N2CCN(C(=O)CCCCCCCCCCNC(=O)[C@H](CO)n3cc(CCCCCN)nn3)CC2)n1,u,x,n,x,56.2µM
Cc1ccc(C)c(S(=O)(=O)Nc2ccc3oc(C)c(C(=O)O)c3c2)c1,u,x,x,n,56.2µM
O=C(Nc1ccccc1)Nc1ncc([N+](=O)[O-])s1,n,n,n,n,n
CC(Sc1ccc(Cl)cc1)C(=O)NCC1CCCO1 (centres undefined),n,n,x,n,n
Cc1nc2ccccc2c(=O)n1/N=C/c1c(O)ccc2ccccc12,n,n,22.4µM,n,n
Cc1cc(C)c(NC(=O)CSc2nnc(-c3ccccn3)n2N)c(Cl)c1,n,n,28µM,n,n
CO/N=C(\C(=O)N[C@@H]1C(=O)N2C(C(=O)O)=C(COC(N)=O)CS[C@@H]12)c1ccco1,x,n,x,n,x
Cc1cc(OCC(=O)N2CCOCC2)ccc1[N+](=O)[O-],n,n,x,n,n
O=C(Nc1ccccc1F)c1ccc(O)c2ncccc12,x,x,28.2µM,x,x
CCCCc1cc(=O)oc2cc(OCC(=O)N3C[C@H]4C[C@@H](C3)c3cccc(=O)n3C4)ccc12,n,x,n,n,n
c1coc(CNc2nc(-c3cccs3)cs2)c1,n,n,28µM,n,n
c1ccc(-c2ccc(-c3ccccn3)nn2)nc1,x,n,3.55µM,n,x
O=C(O)c1ccccc1C(=O)Nc1ccc(S(=O)(=O)N2CCCC2)cc1,n,x,x,n,n
Cc1cc(C(=O)CSc2nnc(-c3ccncc3)n2-c2ccccc2)c(C)n1C,n,u,n,n,u
CCSCCNC(=O)c1cc(-n2cnnc2)ccc1Cl,n,n,n,n,n
C#CCOCCOCCOCCNc1nc(N2CCN(C(=O)CCCCCCCCCCNC(=O)[C@H]([C@@H](C)CC)n3cc(CCCCN=C(N)N)nn3)CC2)nc(N2CCN(C(=O)CCCCCCCCCCNC(=O)[C@H](CCCCN)n3cc(C)nn3)CC2)n1,25.1µM,x,n,x,28.2µM
CCc1cccc(C)c1NS(=O)(=O)c1c(C(=O)N2CCC(C)CC2)c(C)n(C)c1C,n,x,x,n,x
O/C(=C\c1nc2ccccc2nc1/C=C(\O)c1ccccc1)c1ccccc1,n,n,x,n,44.7µM
O=C(Nc1ccc2nc(-c3cccs3)c(-c3cccs3)nc2c1)N1CCCC1,n,x,x,x,x
C[C@@H]1CC=C[C@H]2[C@H]1C(=O)N(Cc1ccccc1)[C@H]2c1ccc(-c2cc3ccccc3s2)cc1F,n,n,x,n,n
Cc1ccc2nc(-c3ccc(Cl)cc3)c(CC3CCCCC3)n2c1,x,x,x,x,n
COc1ccnc2c1c(=O)n(Cc1ccc(F)cc1)c(=O)n2C,n,x,x,n,n
CCOc1cc(/C=C2\SC(=O)N(CC(=O)Nc3ccccc3F)C2=O)cc([N+](=O)[O-])c1O,50.1µM,n,n,n,n
CSc1ncc2c(n1)-c1ccccc1N(Cc1ccc(Cl)cc1)S2(=O)=O,n,x,x,n,x
CC(C)(C=O)C1=CC(=O)c2ccccc2C1=O,u,n,n,n,50.1µM
Cc1cc(C)c(S(=O)(=O)ON2C(=O)c3ccccc3C2=O)cc1C,n,n,n,n,35.5µM
C[n+]1ccc(/C=C/c2ccc([N+](C)(C)C)cc2)c2ccccc21,22.4µM,x,x,x,x
